Only some compounds are listed: those with a hit (about 8.2% of all), similar ones and a draw of the others.
MCF10A rerep = inducers of DNA re-replication in MCF 10A breast cells | MCF 10A DNA re-replication, Hoechst nuclear intensity, 48 h | Potency, µM (titrated, usually from 46.1 µM), hits mostly activators | 350,000 tested, 2.9% active | AID 624296; also: nearly all actives have a fitted effect of over 50% in size
KB-V1 MDR tox = kills drug-selected multidrug resistant KB-V1 cells | Potency, µM (titrated, usually from 46.1 µM), most hits filed as cytotoxic | KB-V1 MDR cells viability, CellTiter-Glo, 72 h | 400,000 tested, 3.4% active; also: nearly all actives have a fitted effect of over 60% in size
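Cytotoxicity toward P-gp-expressing KB-V1 cells was determined as loss of CellTiter-Glo luminescence after 72 h at 37 degrees C. Compounds were tested in quantitative HTS format across a concentration range, with curves fitted to normalized data.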
SW480 rerep = inducers of DNA re-replication in SW480 colon cancer cells; Potency, µM (highest dose often 46.1 µM), usual class: activators; 340,000 tested, 1.8% active; SW480 DNA re-replication, Hoechst DNA content imaging, 48 h; also: nearly all actives have a fitted effect of over 55% in size
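Hoechst fluorescence of nuclei (405 nm excitation, 500-530 nm emission) measured by plate-scanning imager after 48 hr compound exposure at 37 C; re-replication scored as increased number of nuclei with elevated intensity.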
ELG1 repair inh = ELG1-dependent DNA repair inhibition | HEK293T ELG1-luciferase reporter, luminescence, 16 h; DNA damage induced by 5-fluorouridine | Potency, µM (doses to about 46.1 µM), most hits filed as inhibitors | 330,000 tested, 2.3% active | AID 504467; also: nearly all actives have a fitted effect of over 55% in size
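Reporter activity after DNA damage by 5-fluorouridine is monitored. Compound-treated cells incubate 16 hr at 37 °C, then ONE-Glo is added for 30 min before luminescence reading.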
KB-3-1 tox = KB-3-1 parental cell cytotoxicity | KB-3-1 viability, CellTiter-Glo ATP luminescence, 72 h | Potency, µM (top dose mostly 46.1 µM), actives largely listed as cytotoxic | 400,000 tested, 1.4% active; also: nearly all actives have a fitted effect of over 60% in size
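Parental KB-3-1 adenocarcinoma cells in phenol-red-free DMEM with 10% FBS were pin-treated with compounds at several concentrations, incubated 72 h at 37 °C, and viability read by CellTiter-Glo luminescence; concentration-effect curves were fitted after normalization.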
Hits are given with their value; i = inactive; ? = inconclusive; nt = no result shown; ! = a repeat was not active; [ ] = another dose, or the depositor's remark. Calls follow the shape of the dose curve; as a rule, active = well fitted curve in the direction sought with a large enough effect; inconclusive = small, poorly fitted or top-dose-only effect, or another doubt; inactive = no such curve, though single readings can be large; an effect the other way counts as inactive or inconclusive.

SMILES | MCF10A rerep | KB-V1 MDR tox | SW480 rerep | ELG1 repair inh | KB-3-1 tox
CCC(C)NS(=O)(=O)c1ccc(NC(=O)C(Sc2ccccc2)c2ccccc2)cc1 (stereo unspecified) | ? | 16.4µM | ? | ? | ?
C=C1C(=O)[C@]23C[C@H]1CCC2[C@@]1(C)C(C[C@@H]3O)[C@](C)(C(=O)OC)CC[C@@H]1OC(C)=O (stereo partly specified) | nt | 16µM | nt | nt | ?
Oc1ccc(/C=N/Nc2cc(N3CCOCC3)nc(N3CCOCC3)n2)cc1O | i | i | i | ? | i
Cc1cc(C)cc(NS(=O)(=O)c2ccc(NC(=S)NC(=O)c3ccc(Br)o3)cc2)c1 | i | 18µM | i | ? | ?
CC(=O)c1ccc(Nc2nc(C(N)Cc3ccc(C(F)(F)F)cc3)cs2)cc1 (stereo unspecified) | nt | 12µM | nt | nt | ?
O=C(c1ccccc1)c1ccccc1 | i | i | i | i | i
Cc1cc(C)c2oc(C(=O)Nc3c(C)n(C)n(-c4ccccc4)c3=O)cc(=O)c2c1 | nt | i | nt | nt | i
O=C(CSc1oc(-c2ccccc2)nc1S(=O)(=O)c1ccc(Cl)cc1)NC1CCCCC1 | nt | i | nt | nt | i
Nc1nc(CN2CCN(c3ccccc3F)CC2)nc(Nc2ccc3c(c2)OCCO3)n1 | ? | 9.2µM | i | 23µM | ?
COc1ccc(-c2c(-c3cc(OC)c(OC)c(OC)c3)noc2C)cn1 | 1.6µM | 1.6µM! | 7.3µM | i | 1.6µM
Cc1csc(N/N=C/c2ccccn2)n1 | ? | ? | 3.7µM | ? | ?
S=c1nc[nH]c2n[nH]nc12 | nt | i | nt | nt | i
O=c1c2ccccc2ncn1-c1ccc([N+](=O)[O-])cc1[N+](=O)[O-] | ? | ? | ? | 14.6µM | i
CCOc1ccc(N(Cc2ccc(C(=O)O)cc2)S(=O)(=O)c2ccc(C)cc2)cc1 | 3.7µM | ? | ? | i | ?
COc1cccc(NC(=O)c2cc(-c3cccnc3)nc3c(Cl)cccc23)c1 | ? | 2.91µM | i | ? | i
Cc1nc(SCc2nc3ccccc3[nH]2)c2oc3ccccc3c2n1 | ? | i | i | 18µM | i
O=C(CNCc1ccc(F)cc1)Nc1cc(S(=O)(=O)N2CCOCC2)ccc1Cl | i | i | i | ? | i
Cc1oc(=O)oc1CN1CCN(c2cc3c(cc2F)c(=O)c(C(=O)O)c2n3C(C)S2)CC1 (stereo unspecified) | i | nt | i | nt | nt
COCCn1c(SCc2nnc(-c3ccccc3)o2)nc2sc3c(c2c1=O)CCC3 | i | 6.5µM | i | i | i
CCn1c(O)c(C2=c3ccccc3=NC2=O)c2cc(Br)ccc21 | 16µM | i | ? | ? | i
COc1ccc(S(=O)(=O)N2CCC(C(=O)NCCc3ccccc3)CC2)cc1OC | i | i | i | i | i
COc1ccc(C)cc1S(=O)(=O)N(C)CC(=O)N1CCCC1 | i | i | 2.3µM | ? | i
COc1ccc(/C=C/c2cc(C(F)(F)F)[nH]c(=O)n2)cc1OC | ? | i | 16µM | i | ?
CN=c1scc(-c2ccc(OC)cc2)n1/N=C(\C)c1cccnc1 | i | ? | i | 18µM | ?
CN(Cc1c(C(=O)N/N=C/c2ccccc2)nnn1-c1nonc1N)c1ccccc1 | i | i | i | i | i
SMILES | MCF10A rerep | KB-V1 MDR tox | SW480 rerep | ELG1 repair inh | KB-3-1 tox
O=C1/C(=C/c2ccc([N+](=O)[O-])cc2)Oc2cc(O)ccc21 | i | i | i | ? | i
CCOC(=O)c1nn(-c2ccccc2C)c(=O)cc1OCC(=O)N1CCN(c2ccccc2)CC1 | i | i | i | i | i
OCC1OC(n2cnc3c(NCc4ccco4)ncnc32)C(O)C1O (stereo unspecified) | 1.03µM | ? | 8.2µM | nt | 13µM!
CC(C)c1ccc(Nc2nc3ccc(C(=O)c4ccccc4)cc3n3cnnc23)cc1 | nt | ? | nt | nt | i
NC(c1csc(NC(=O)Nc2ccccc2)n1)C1CCCCC1 (stereo unspecified) | nt | 18.4µM | nt | nt | ?
CNc1ncnc(Sc2nc(N)nc3nc[nH]c23)c1[N+](=O)[O-] | ? | 1.03µM | 2.91µM | nt | ?
O=C(CN1CCN(c2ccc(O)cc2)CC1)N(C1CC1)C1CCS(=O)(=O)C1 (stereo unspecified) | i | i | i | i | i
Cc1cccc(N2CCN(c3nc4ccccc4c4nnc(C)n34)CC2)c1C | nt | i | nt | nt | ?
CCSc1nnnn1-c1ccccc1 | i | i | i[9.22 µM] | i | i
COc1ccc2c(c1)c1c(c(=O)n(-c3cccc(C)c3)c(=O)n1CC(=O)Nc1c(C)cc(C)cc1C)n2C | nt | i | nt | nt | i
O=C(c1cccn2c(=O)c3ccc(Cl)cc3nc12)N1CCN(Cc2ccc3c(c2)OCO3)CC1 | 16µM | i | 16µM | i | i
COc1ccc(-n2ncc(C(=O)NCc3cccs3)c2C2CCN(C(=O)OC(C)(C)C)CC2)cc1 | nt | i | nt | nt | i
Cc1ccc2nc(SCc3ccccc3)c(C=O)c(=O)n2c1 | i | 8.2µM | i | i | i
COc1cc2c(cc1OC)CN(C(=O)CCC(=O)c1ccc(F)cc1)CC2 | ? | ? | ? | i | 16µM
COc1ccc(NC(=O)c2c3c(nc4ccccc24)CCC3)cc1 | i | i | i | i | i
COc1cc(/C=C/C(=O)N2CCCc3ccccc32)cc(OC)c1OC | ? | ? | i | 8.2µM | i
CCCCOc1ccc(C(=O)NCC2(c3ccccc3)CCOCC2)cc1 | i | i | i | i | i
Cc1ccccc1NC1=C(C(=O)c2ccccc2)N(C)S(=O)(=O)c2ccccc21 | i | ? | i[9.22 µM] | i | i
Cc1ccc(S(=O)(=O)NCCSc2nnnn2-c2ccc(C(N)=O)cc2)cc1 | i | ? | i | i | i
c1cncc(CSc2nnc(-c3cccnc3)n2Cc2ccco2)c1 | nt | nt | nt | i | nt
CC(C)(C)CC(=O)NC(=S)NCCc1ccccc1 | ? | i | 10µM | i | i
CCN1CC=C2C(C#N)=C(N)C(C#N)(C#N)C(c3cc(Cl)ccc3Cl)C2C1 (stereo unspecified) | 16µM | i | i | i | i
CCOC(=O)c1cnc(-n2nc(C)cc2C)nc1NC1CCCC1 | i | 5.2µM | i | ? | i
COc1ccc(Cl)cc1Nc1nc2ccc(C(=O)c3ccccc3)cc2n2cnnc12 | nt | i | nt | nt | i
Cc1ccsc1C(=O)OCC(=O)NCCNC(=O)COC(=O)c1sccc1C | i | i | i | i | i
Cc1ccc(NC(=O)c2nc[nH]c2C(=O)NCCCCCNC(=O)OC(C)(C)C)cc1 | ? | ? | i | 23µM | ?
O=Cc1s/c(=N\S(=O)(=O)c2ccccc2)n(CCCCl)c1Cl | ? | i | 8.2µM | ? | ?
Cc1ccc(N2C(=O)c3ccccc3C2=O)cc1 | i | i | i | ? | i

Source: PubChem BioAssay (National Center for Advancing Translational Sciences (NCATS))
